PNC inhibitor = inhibitors of perinucleolar compartment assembly; PC3M PTB-GFP, PNC prevalence imaging, 16 h; hits give low values; activity change (PNC), negative = inhibition, % at 10 µM; actives 3.1% (n = 140,000); AID 2417;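 active = readout at or below -70, meaning at least 70% loss of cells showing the perinucleolar compartment, a nuclear body marking cancer cells; inconclusive = readout between -30 and a set limit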;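 note: plate controls were DMSO wells for no effect and camptothecin positive control wells for full effect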
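Read-out is percentage of cells bearing a perinucleolar compartment, from automated 20x imaging of fixed, Hoechst-stained PC3M PTB-GFP cells. Cells were seeded 4 h, then exposed 16 h to compound (23 nl of library stock) in duplicate plates.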
LMNA splice mod = modulators of lamin A splicing. Potency, µM (titrated, usually from 46.1 µM), inactives show top-dose ratio change, negative = inhibition, most hits filed as inhibitors. actives 0.01% (n = 200,000). HeLa LMNA splicing GFP/RFP minigene ratio, 48 h. AID 1487; active = well fitted inhibition curve with a large enough effect in the signal ratio, with a control signal flat, not every such curve was filed as active; inconclusive = small, poorly fitted or top-dose-only effect, or effect the other way, or a change in a side signal; the % refers to the signal ratio; note: potency is the fitted concentration of half-maximal effect
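Read-out is the ratio of GFP to DsRed2 object intensity, acquired by 488 nm laser-scanning cytometry on HeLa lamin A-EGFP minigene reporter cells. Compound incubation 48 hrs at 37 °C in Opti-MEM with 2% FBS; DMSO 0.5% final.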
ALDH1A1 block = blocks purified human ALDH1A1 activity | Potency, µM (top dose mostly 75.3 µM), for inactives: at the top dose activity, negative = inhibition, usual class: inhibitors | AID 1030 | Purified ALDH1A1, NADH fluorescence, propionaldehyde substrate | actives 7.3% (n = 220,000);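 note: potency is the fitted concentration of half-maximal effect; plate controls were no enzyme wells and a reference inhibitor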
KinaseGlo FLuc = Kinase-Glo luciferase inhibition (counter-screen). Q27757. Kinase-Glo luciferase, ATP luminescence, 8 min. Potency, µM (highest dose often 38.3 µM), without a hit: at the top dose activity change, negative = inhibition, actives largely listed as inhibitors. actives 0.28% (n = 200,000). AID 1379; active = well fitted inhibition curve with a large enough effect; inconclusive = small, poorly fitted or top-dose-only effect; note: potency is the fitted concentration of half-maximal effect; nearly all actives have a fitted effect of over 60% in size
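Compound is pinned into ATP-containing buffer (10 uM ATP, imidazole pH 7.2, 7 mM MgCl2). Kinase-Glo luciferase reagent is then added. Light output is recorded following an 8-min room-temperature incubation.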
HPGD inh = blocks human HPGD enzyme activity | purified HPGD, NADH fluorescence kinetic, PGE2 substrate | actives 4.3% (n = 150,000) | Potency, µM, for inactives: top-dose activity change, negative = inhibition, hits mostly inhibitors | P15428; note: potency is the fitted concentration of half-maximal effect
Target sequence (P15428 whole entry, looked up): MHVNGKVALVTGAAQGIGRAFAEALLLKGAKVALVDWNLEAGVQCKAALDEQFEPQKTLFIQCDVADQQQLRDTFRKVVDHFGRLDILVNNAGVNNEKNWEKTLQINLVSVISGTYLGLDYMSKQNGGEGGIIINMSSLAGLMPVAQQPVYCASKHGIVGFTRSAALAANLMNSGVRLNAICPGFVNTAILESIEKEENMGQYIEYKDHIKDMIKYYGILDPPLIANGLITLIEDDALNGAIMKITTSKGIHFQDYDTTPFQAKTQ
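20 nM HPGD preincubated 15 min at room temperature with compound in 50 mM Tris-HCl pH 8, 0.01% Tween 20. Started with 1 mM NAD+ and 30 uM prostaglandin E2; NADH fluorescence (360/450 nm) read 5 times over 30-s intervals, last minus first.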
* marks the source's active call; other numbers are inactive results; [ ] = another dose, or the depositor's remark. Rows were chosen to be rich in hits. Some 10% of all compounds tested hit in one or more screens of this group. Unless noted, calls come from the whole dose curve; as a rule, active = well fitted inhibition curve with a large enough effect (not every such curve was filed as active); inconclusive = small, poorly fitted or top-dose-only effect, or another doubt; inactive = no such curve, though single readings can be large or run the other way. Unless noted, % is set by controls: 0 for no effect and ±100 for the full control effect.

Screening Cc1cccc2c(=O)c(C(=O)NCCCN3CCOCC3)c[nH]c12 returned PNC inhibitor -100.0*, LMNA splice mod -2.1%, ALDH1A1 block 8.4%, KinaseGlo FLuc -1.3% and HPGD inh -8.2%.
`CC(C)n1c(=S)[nH]c2c1c(=O)[nH]c(=O)n2C` gave PNC inhibitor 16.2, LMNA splice mod 10.3%, ALDH1A1 block 2µM*, KinaseGlo FLuc -6.2% and HPGD inh 8.91µM*.
`O=C(COC(=O)c1cccs1)c1ccc2c(c1)OCCO2` gave PNC inhibitor -19.4, LMNA splice mod 3.6%, ALDH1A1 block 17.8µM*, KinaseGlo FLuc 2.51µM* and HPGD inh 15.8µM*.
For CCCc1nn2c(=O)cc(COC(=O)c3cccc(NC(=O)COc4ccccc4C)c3)nc2s1 the results were LMNA splice mod 2.3%[46 µM].
Screening COc1ccc(NCc2nnc(SCC(=O)c3ccc(OC)cc3)n2C)cc1 returned PNC inhibitor -27.2, LMNA splice mod 0.8%, ALDH1A1 block 6.31µM*, KinaseGlo FLuc -0.9% and HPGD inh -20.6%.
For CCOC(=O)Cn1nnnc1C(CC)N(Cc1cccs1)Cc1cc2cc(C)ccc2[nH]c1=O (centres undefined) the results were PNC inhibitor 56.5, LMNA splice mod -5.6%, ALDH1A1 block inconclusive, KinaseGlo FLuc 0.2% and HPGD inh inconclusive.
`Cc1cccc(C2=N[C@@H](Cc3ccccc3)CO2)c1` gave ALDH1A1 block -10.6%[120 µM], KinaseGlo FLuc 1.5%[39.9 µM] and HPGD inh -13.5%.
COc1ccccc1-n1cnnc1SCC(=O)c1c[nH]c2ccccc12 was read as PNC inhibitor 6.7, LMNA splice mod -10.2%, ALDH1A1 block 10µM*, KinaseGlo FLuc 0.1% and HPGD inh -14.2%.
`CCOC(=O)C1CCN(CC(O)COc2ccc(C(C)(C)C)cc2)CC1` (centres undefined) gave PNC inhibitor 0.9, LMNA splice mod -1.0%, ALDH1A1 block inconclusive, KinaseGlo FLuc -7.9% and HPGD inh -14.6%.
Screening O=C1NCCCC2c3c(cc(Br)c(O)c3Br)OC12N1CCCCC1 (centres undefined) returned PNC inhibitor 5.8, LMNA splice mod 3.5%, ALDH1A1 block 7.94µM*, KinaseGlo FLuc -3.0% and HPGD inh 12.6µM*.
Screening CCN(CC)S(=O)(=O)N1CCC(C(=O)NCCC2=CCCCC2)CC1 returned ALDH1A1 block 2.51µM* and KinaseGlo FLuc -0.8%.
Cc1csc(SCC(=O)c2ccc(S(=O)(=O)N3CCOCC3)cc2)n1 was read as PNC inhibitor 8.4, LMNA splice mod 5.1%, ALDH1A1 block inconclusive, KinaseGlo FLuc -0.7% and HPGD inh -11.4%.
For O=C(CP(=O)(c1ccccc1)c1ccccc1)N/N=C/c1cc(Br)cc(Br)c1O the results were PNC inhibitor -29.9, LMNA splice mod inconclusive, ALDH1A1 block -2.5%, KinaseGlo FLuc 2.2% and HPGD inh 0.141µM*.
For CCn1c(CNc2ccc(F)cc2)nnc1SCC(=O)Nc1ccc(OC)cc1OC the results were PNC inhibitor inconclusive, LMNA splice mod 0.9% and ALDH1A1 block 14.1µM*.
CCOc1ccc(OCCCCN(C)C)cc1 was read as PNC inhibitor -0.1, LMNA splice mod 7.1%, ALDH1A1 block inconclusive, KinaseGlo FLuc -1.6% and HPGD inh -4.8%.
For CC(Sc1nnc(-c2ccccc2)c(-c2ccccc2)n1)C(=O)N1CCc2ccccc21 (centres undefined) the results were PNC inhibitor inconclusive, LMNA splice mod -22.5% and ALDH1A1 block 7.08µM*.
For COCC(=O)N(Cc1cc2ccccc2[nH]c1=O)c1ccccc1OC the results were PNC inhibitor -20.2, LMNA splice mod -5.8%, ALDH1A1 block inconclusive, KinaseGlo FLuc -3.8% and HPGD inh -14.7%.
`Cc1nn(-c2ccccc2)c2c1N(CC(=O)N1CCN(c3cccc(Cl)c3)CC1)C(=O)CS2` gave LMNA splice mod -8.1%[46 µM].
`CCOC(=O)C1=C(CSc2nc(C)ccc2C#N)OC(N)=C(C#N)C1c1cccc(OC)c1OC` (centres undefined) gave PNC inhibitor inconclusive, LMNA splice mod 16.2%, ALDH1A1 block 28.2µM*, KinaseGlo FLuc -2.4% and HPGD inh -8.4%.
Screening CCN(CC)c1nc2n(c(=O)n1)CCN2CC returned PNC inhibitor 24.3, LMNA splice mod -4.5%, ALDH1A1 block -0.4%, KinaseGlo FLuc 0.3% and HPGD inh 0.0%.
`CCc1cccc(NC(=O)CN2C=NS(=O)(=O)c3ccccc32)c1` gave LMNA splice mod 4.3%[46 µM].
For CCN1C(=O)/C(=C\c2ccc(-c3ccc([N+](=O)[O-])cc3OC)o2)SC1=Nc1cccc(C(=O)O)c1 the results were LMNA splice mod inconclusive, ALDH1A1 block 0.631µM* and KinaseGlo FLuc -8.7%.
